In PubChem BioAssay (EPA / NIEHS):
“And” between values parts separate entries of the source, which are not always exact repeats. Identical values can stand only once. The source made the active and inactive calls. How the source made its calls: active means hit-call score of the fitted dose curve at least 0.9, where 1 is the maximum; inactive means score below 0.9.

Each molecule was assayed on Intercellular Adhesion Molecule 1 (ICAM1), ICAM1 (gene 3383) (assay: BSK_BE3C_ICAM1: BioMAP Diversity Plus: BE3C Assay for Intercellular Adhesion Molecule 1 (ICAM1) Biomarker Activity (AID 2284278)). Details: primary human bronchial epithelial cells.
Experimental: BSK_BE3C is a cell-based, multiplexed-readout assay that uses bronchial epithelial cell, a human lung primary cell, with measurements taken at 24 hours after chemical dosing in a 96-well plate.BSK_BE3C_ICAM1 is an assay component measured in the BSK_BE3C assay. It measures ICAM-1 antibody related to regulation of gene expression using ELISA technology.Data from the assay component BSK_BE3C_ICAM1 was analyzed at the endpoint, BSK_BE3C_ICAM1, in the positive analysis fitting direction relative to DMSO as the negative control and baseline of activity. Using a type of binding reporter, gain or loss-of-signal activity can be used to understand protein changes. To generalize the intended target to other relatable targets, this assay endpoint is annotated to the 'cell adhesion molecules' intended target family, where the subfamily is 'Immunoglobulin CAM'.
The levels of cell surface (or secreted, indicated by the prefix "s") biomarker endpoints were measured by ELISA. Overt cytotoxicity to cells in confluent adherent cultures (all systems other than the BT system) was assessed by measuring total protein levels using sulforhodamine B (SRB) staining in parallel cultures at the time of biomarker measurements, indicated as SRB endpoints. For proliferation assays for adherent cell types, individual cell types are cultured at sub-confluence and relative cell numbers quantified by SRB staining at time points optimized for each system (48 h: 3C and CASM3C systems; 72 h: BT and HDF3CGF systems; 96 h: SAg system). SRB was performed by staining cells with 0.1% SRB after fixation with 10% TCA and reading wells at 560 nm.Viability and proliferation of PBMC (T cells) was quantified by Alamar Blue reduction for the SAg and BT systems. For PBMC viability (referred to as PBMC Cytotoxicity within the assay endpoint names), cells were plated (75,000/well in a 96-well plate) and then chemical samples added for 1 h before addition of activators, SEB and TSST-1 (20 ng/mL final concentration each). Cells were incubated for 90 h. Then, Alamar Blue (20 uL/well) (Invitrogen, Cat DAL1100) was added for 6 h, and the plates were read with a fluorescence microplate reader at 546/580 nm (excitation/emission). For PBMC proliferation, cells were plated and activated as above but incubated for only 16 h prior to addition of Alamar Blue. Plates were read after 6 h.
In the case of `O=P(O)(O)CCC(F)(F)C(F)(F)C(F)(F)C(F)(F)C(F)(F)C(F)(F)F`, the outcome is reported as “inactive”. For `CCCCCCCCCCCC`, the AC50 was 7.01 µM (active) and 6.7 µM (active). In the case of `CN(CCO)S(=O)(=O)C(F)(F)C(F)(F)C(F)(F)C(F)(F)C(F)(F)C(F)(F)C(F)(F)C(F)(F)F`, the outcome is reported as “inactive”. `CN(Cc1cnc2nc(N)nc(N)c2n1)c1ccc(C(=O)N[C@@H](CCC(=O)O)C(=O)O)cc1` was tested, and the outcome was “inactive”. `O=C(CC(=O)C(F)(F)C(F)(F)C(F)(F)F)c1cccs1` was tested, and the AC50 was 42.2 µM (active) and 35.1 µM (active). `O=C(O)CCC(F)(F)C(F)(F)C(F)(F)C(F)(F)C(F)(F)C(F)(F)F` was tested, and the outcome was “inactive”. In the case of `O=S(=O)(O)C(F)(F)C(F)(F)C(F)(F)C(F)(F)C(F)(F)C(F)(F)C(F)(F)C(F)(F)C(F)(F)C(F)(F)F`, the outcome is reported as “inactive”. For `O=C1NS(=O)(=O)c2ccccc21`, the outcome was “inactive”. With `O=P(O)(O)CCC(F)(F)C(F)(F)C(F)(F)C(F)(F)C(F)(F)C(F)(F)C(F)(F)C(F)(F)F` the outcome was “inactive”. For `Oc1ccc(Cc2ccccc2O)cc1`, the outcome was “inactive”. `OCC(F)(F)C(F)(F)C(F)(F)C(F)(F)C(F)(F)C(F)(F)C(F)(F)C(F)(F)C(F)(F)C(F)(F)C(F)(F)F` was tested, and the outcome was “inactive”. For `O=C(O)C(F)(F)OC(F)(F)C(F)(F)OC(F)(F)C(F)(F)OC(F)(F)C(F)(F)C(F)(F)C(F)(F)F`, the AC50 was 6.39 µM (active) and 5.8 µM (active). In the case of `O=C(O)CCC(F)(F)C(F)(F)C(F)(F)C(F)(F)C(F)(F)F`, the outcome is reported as “inactive”. In the case of `Oc1c(Cl)cc(Cl)cc1Sc1cc(Cl)cc(Cl)c1O`, the AC50 is reported as 5.56 µM (active) and 6.58 µM (active). With `C=CC(=O)OCCC(F)(F)C(F)(F)C(F)(F)C(F)(F)C(F)(F)C(F)(F)C(F)(F)C(F)(F)F` the outcome was “inactive”.
